The text below walks through data of PubChem BioAssay AID1961 (Sanford-Burnham Center for Chemical Genomics, 2009).

Experiment [1] is described as follows: selective activators of receptor GPR55 – imaging, U2OS cells, beta-arrestin-GFP redistribution, primary screen (AID 1961).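 For activation: plate controls were DMSO negative control for no effect and LPI positive control for full effect.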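 Note: U2OS osteosarcoma cells stably expressing GPR55 and beta-arrestin-GFP.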 The note with it: measured here: cytotoxicity, cells analyzed, at 10 µM.
In experiment [2] the target is G-protein coupled receptor 55 (Homo sapiens) (UniProt Q9Y2T6). Described as above. The note with it: at 10 µM, stronger effect = higher value.
Sequence of G-protein coupled receptor 55 (Homo sapiens) (Q9Y2T6 whole entry, looked up): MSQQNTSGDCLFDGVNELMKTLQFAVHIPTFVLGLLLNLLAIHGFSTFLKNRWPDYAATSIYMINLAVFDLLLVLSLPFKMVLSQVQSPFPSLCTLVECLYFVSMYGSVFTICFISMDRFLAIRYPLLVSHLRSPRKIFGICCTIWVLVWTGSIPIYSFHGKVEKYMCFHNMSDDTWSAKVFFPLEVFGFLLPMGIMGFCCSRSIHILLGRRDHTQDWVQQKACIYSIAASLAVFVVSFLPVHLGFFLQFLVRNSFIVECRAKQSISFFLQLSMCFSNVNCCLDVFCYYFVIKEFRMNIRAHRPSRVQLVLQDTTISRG

In all, about 290,000 compounds went through this assay and about 140 (0.048%) were called active.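 Rule for the calls: active = activation above 40% with more than 50 cells counted in the well; inconclusive = wells holding fewer than 50 cells, flagged as toxic or sparse; inactive = the rest.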 This excerpt belongs to a sample that is enriched for actives.

For the compound `CC(C)(C)NC(=O)CSc1nncn1NCc1c(Cl)cccc1Cl`, the cell count in experiment [1] stood at 294 cells. In experiment [2], the activation is -0.2% (inactive).

For the compound `COc1ccccc1Cc1noc(COc2cccc(C)c2C)n1`, in experiment [1], the cell count turned out to be 384 cells. Moreover, the activation in experiment [2] is -0.1% (inactive).

In the case of `COc1cc2c3nnc(-c4ccccc4)c-3cn(Cc3ccc(F)cc3)c2cc1OC`, the cell count in experiment [1] stood at 393 cells. Also, in experiment [2], the activation was 1.3% (inactive).

Take `c1ccc(-c2cn3nc(-c4ccccc4)c(-c4ccccc4)nc3n2)cc1`: the cell count in experiment [1] is 374 cells. For the same compound, the activation in experiment [2] is 0.6% (inactive).

In experiment [1], `COc1ccc(CNc2nc(-c3cccnc3)nn2S(C)(=O)=O)cc1` displayed a cell count of 258 cells. For the same compound, the activation in experiment [2] was 1.3% (inactive).

In experiment [1], `c1ccc(-c2cnn3nnnc3n2)cc1` yielded a cell count of 327 cells. Also, in experiment [2], the activation was 0.2% (inactive).

Take `Cc1ccc(CNC(=O)CCS(=O)(=O)c2ccc3c(c2)NC(=O)CO3)cc1`: the cell count in experiment [1] worked out at 376 cells. The activation in experiment [2] was -0.2% (inactive).

For `Fc1cccc(NCCc2c[nH]c3ccccc23)n1`, the cell count in experiment [1] was determined as 334 cells. In addition, the activation in experiment [2] was -0.2% (inactive).

Regarding `CCOC(=O)CCS(=O)(=O)c1nc(-c2ccccc2)cc(C(F)(F)F)n1`, the cell count in experiment [1] is 310 cells. In experiment [2], the activation was 14.3% (inactive).

The compound `Cc1ccccc1NC(=O)NC1CCCCC1C` (configuration not stated) showed a cell count in experiment [1] of 353 cells. Moreover, the activation in experiment [2] was 0.4% (inactive).

For the compound `Cc1ccc2oc(=O)cc(CN3CCN(Cc4ccccc4)CC3)c2c1`, the cell count in experiment [1] came out at 335 cells. For the same compound, the activation in experiment [2] was 0% (inactive).

In turn, `Cc1nn(C)c(C)c1CNC(=O)c1cc2n(n1)C(C(F)(F)F)CC(c1cccs1)N2` (configuration not stated) came in with a cell count in experiment [1] of 389 cells. In addition, in experiment [2], the activation is 0.1% (inactive).

In experiment [1], `Cc1ccc(C(=O)NC2(C(F)(F)F)NC(=O)N(c3ccc(Cl)cc3)C2=O)cc1` (configuration not stated) returned a cell count of 333 cells. In addition, the activation in experiment [2] was -0.3% (inactive).

Compound `CCOC(=O)N1CCN(c2c(NCCCOC(C)C)c(=O)c2=O)CC1` yielded a cell count in experiment [1] of 327 cells. Further, the activation in experiment [2] was -0.1% (inactive).

Turning to `O=C(Cc1ccccc1)Nc1ccc(NC(=O)c2ccco2)cc1`, the cell count in experiment [1] was 367 cells. Besides, the activation in experiment [2] is 0.2% (inactive).

In experiment [1], `Cc1cccc(OCc2n(CC(=O)OC3CC(C)CCC3C(C)C)c3ccccc3[n+]2C)c1` (configuration not stated) registered a cell count of 339 cells. In experiment [2], the activation was 81.2% (active).

As for `Cc1ccc(C)c(CN2C(=O)c3ccccc3S(=O)(=O)c3ccc(C(=O)N4CCN(C)CC4)cc32)c1`, the cell count in experiment [1] came to 338 cells. Also, in experiment [2], the activation was -0.2% (inactive).

In experiment [1], `COc1ccccc1NC(=O)CSCc1ccc([N+](=O)[O-])cc1` came in with a cell count of 415 cells. The activation in experiment [2] was -0.1% (inactive).

As for `Cc1ccc(N(CC(=O)NC2CCCC2)C(=O)Cn2nnc(-c3ccccc3F)n2)cc1`, the cell count in experiment [1] was 388 cells. Besides, in experiment [2], the activation was 0% (inactive).

In turn, `Cc1nnnn1/C(=C\c1ccccc1)C(=O)OCC(=O)N(C)C1CCS(=O)(=O)C1` (configuration not stated) had a cell count in experiment [1] of 254 cells. Further, the activation in experiment [2] was -0.4% (inactive).

As for `CC(C)(C)NC(=O)CSc1nc(N)c(NC(=O)c2ccccc2F)c(=O)[nH]1`, the cell count in experiment [1] came to 255 cells. Also, the activation in experiment [2] was 0% (inactive).

Compound `CN(C)c1ccc(/C=C/C(=O)c2ccccc2O)cc1` yielded a cell count in experiment [1] of 238 cells. Moreover, the activation in experiment [2] was 0.1% (inactive).

Regarding `CC(C)N1CCC(NC(=O)Nc2ccc3c(c2)OCO3)CC1`, the cell count in experiment [1] was determined as 361 cells. In experiment [2], the activation was 0.1% (inactive).

`COc1cccc(C(=O)Nc2cnn(C(C)C)c2)c1`: in experiment [1], the cell count was 253 cells. For the same compound, the activation in experiment [2] is -0.2% (inactive).

In the case of `O=C(Cn1nc(-c2ccco2)ccc1=O)Nc1cc(C(F)(F)F)ccc1Cl`, the cell count in experiment [1] is 369 cells. Besides, the activation in experiment [2] is -0.1% (inactive).

Consider `CC(C)(C)C1=CC(=Nc2ccccc2N)C=C(C(C)(C)C)C1=O`, for which, in experiment [1], the cell count turned out to be 328 cells. Moreover, in experiment [2], the activation was -0.1% (inactive).

`COc1cccc(NS(=O)(=O)c2ccc3c(c2)NC(=O)C(C)C(=O)N3)c1` (configuration not stated) had a cell count in experiment [1] of 385 cells. The activation in experiment [2] was -0.1% (inactive).

For the compound `Cc1ccc(NC(=S)Nc2ccc(S(=O)(=O)Nc3ncccn3)cc2)c(C)c1`, the cell count in experiment [1] is 327 cells. The activation in experiment [2] was -0.2% (inactive).

`CN(C)c1ccnc(Nc2ccccc2)c1C#N` gave a cell count in experiment [1] of 373 cells. Further, in experiment [2], the activation is 0.3% (inactive).

On to `COc1ccc(NC(=O)NC2CCCCCCC2)c(OC)c1`, for which the cell count in experiment [1] is 240 cells. The activation in experiment [2] is -0.1% (inactive).

Take `COc1ccc(NC(=O)Cn2c(CCC(=O)O)ccc2-c2ccccc2)cc1`: the cell count in experiment [1] was 413 cells. Also, the activation in experiment [2] is 0.2% (inactive).

Take `Cc1ccc(-c2ccc(CO)o2)cc1N`: the cell count in experiment [1] was 282 cells. In addition, the activation in experiment [2] was -0.3% (inactive).

`CCOc1ccccc1CNC(=O)CCc1cn(CC)c2ccccc12` came in with a cell count in experiment [1] of 381 cells. Moreover, the activation in experiment [2] is 0.3% (inactive).

In turn, `O=c1oc2ccccc2c(NCc2ccc(Cl)cc2)c1[N+](=O)[O-]` had a cell count in experiment [1] of 384 cells. Further, in experiment [2], the activation was -0.3% (inactive).

The compound `O=C(N/N=C/c1ccccc1F)c1cccc(NC(=O)c2ccccc2Cl)c1` yielded a cell count in experiment [1] of 329 cells. Also, in experiment [2], the activation was -0.2% (inactive).

`COCc1cc(C)nc(N)c1C#N` came in with a cell count in experiment [1] of 359 cells. In addition, the activation in experiment [2] was 0.1% (inactive).

Turning to `CCN(CC)S(=O)(=O)c1ccc(N2CCOCC2)c(NCC(=O)Nc2ccc(F)cc2)c1`, the cell count in experiment [1] is 259 cells. The activation in experiment [2] is -0.1% (inactive).

The compound `COc1cc(OC)cc(C(=O)N2CCN(c3ccccc3F)CC2)c1` gave a cell count in experiment [1] of 328 cells. Besides, the activation in experiment [2] was -0.2% (inactive).

Compound `CCOC(=O)c1[nH]c2ccc(C(=O)OC)cc2c1C(=O)OCC` had a cell count in experiment [1] of 400 cells. In experiment [2], the activation was -0.3% (inactive).

`CCOc1ncccc1C(=O)Nc1ccc(-c2ccc3nnc(C)n3n2)cc1` yielded a cell count in experiment [1] of 265 cells. Besides, the activation in experiment [2] was -0.2% (inactive).

In the case of `CCCCc1ccc(C2C(C#N)=C(N)SC(N)=C2C#N)s1`, in experiment [1], the cell count stood at 340 cells. The activation in experiment [2] was 0.2% (inactive).
